From PubChem BioAssay (NCATS)
Inconclusive results are not listed. Entries that show only a call come without a potency. The source made the active and inactive calls. Unless noted, calls follow the shape of the full dose curve.

Target: Glucocorticoid receptor (Homo sapiens) (UniProt P04150)
Test: qHTS assay for small molecule agonists of glucocorticoid receptor signaling (AID 588532; active = well fitted curve in the direction sought with a large enough effect in the signal ratio, with a control signal flat; the % refers to the signal ratio)
Settings: HeLa MMTV-bla, beta-lactamase ratio, agonist, 18 h; activation: stronger effect = higher value, percent of dexamethasone control, DMSO zero
Method in brief: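 MMTV-bla HeLa beta-lactamase reporter cells in 1% charcoal/dextran FBS medium, compounds up to 92 uM for 18 h at 37 C, CCF4 readout; normalized to 0.1 uM dexamethasone (100%), EC50 and efficacy from Hill fits.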

Glucocorticoid receptor (Homo sapiens), sequence (P04150 whole entry, looked up): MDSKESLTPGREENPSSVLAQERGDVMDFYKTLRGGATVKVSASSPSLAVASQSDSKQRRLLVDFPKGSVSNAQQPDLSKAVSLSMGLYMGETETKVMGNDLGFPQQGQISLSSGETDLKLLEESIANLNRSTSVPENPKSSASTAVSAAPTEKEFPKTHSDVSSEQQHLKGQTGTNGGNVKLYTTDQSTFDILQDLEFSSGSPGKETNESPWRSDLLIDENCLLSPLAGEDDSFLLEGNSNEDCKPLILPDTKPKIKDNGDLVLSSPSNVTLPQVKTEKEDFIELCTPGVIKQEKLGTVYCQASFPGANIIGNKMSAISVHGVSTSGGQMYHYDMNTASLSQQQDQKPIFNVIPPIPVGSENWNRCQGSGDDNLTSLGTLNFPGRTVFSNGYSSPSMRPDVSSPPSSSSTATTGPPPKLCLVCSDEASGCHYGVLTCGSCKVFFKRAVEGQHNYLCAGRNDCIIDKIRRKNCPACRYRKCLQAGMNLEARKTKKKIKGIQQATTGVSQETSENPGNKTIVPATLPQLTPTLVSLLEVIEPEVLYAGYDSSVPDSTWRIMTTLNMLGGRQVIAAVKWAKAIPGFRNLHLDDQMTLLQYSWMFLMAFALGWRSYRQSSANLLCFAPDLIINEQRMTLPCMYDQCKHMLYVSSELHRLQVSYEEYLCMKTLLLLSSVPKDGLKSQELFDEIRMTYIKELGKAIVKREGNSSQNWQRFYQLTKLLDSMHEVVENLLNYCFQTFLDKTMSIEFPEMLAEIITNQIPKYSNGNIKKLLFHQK

| Compound | activation |
| --- | --- |
| Fc1ccc(Oc2ccnc3cc(Cl)cc(Cl)c23)cc1 | -6.4% (inactive) |
| COC(=O)N(OC)c1ccccc1COc1ccn(-c2ccc(Cl)cc2)n1 | -3.13% (inactive) |
| CC[C@H]1CCCC(O[C@H]2CC[C@H](N(C)C)[C@@H](C)O2)[C@@H](C)C(=O)C2=C[C@@H]3[C@@H](C=C[C@@H]4C[C@@H](O[C@@H]5O[C@@H](C)[C@H](OC)[C@@H](OC)[C@H]5OC)C[C@@H]34)[C@@H]2CC(=O)O1 (stereo partly drawn) | -4.34% (inactive) |
| O=C(O)[C@@H]1[C@H](C(=O)O)[C@@]2(Cl)C(Cl)=C(Cl)[C@]1(Cl)C2(Cl)Cl | -1.44% (inactive) |
| CCCCCCCCCCCCN(C)C | -15.1% (inactive) |
| CCOP(=S)(OCC)SCn1nnc2ccccc2c1=O | 9.79% (inactive) |
| CSC1=N[C@@](C)(c2ccccc2)C(=O)N1Nc1ccccc1 | 0.812% (inactive) |
| CCC[CH2][Sn]([Cl])([Cl])[CH2]CCC | -12% (inactive) |
| CC(C)(C)c1ccc(CSc2cnn(C(C)(C)C)c(=O)c2Cl)cc1 | -0.474% (inactive) |
| CC(c1ccc(O)cc1)(c1ccc(O)cc1)c1ccc(O)cc1 | -5.2% (inactive) |
| CC(C)N(C(=O)SCC(Cl)=C(Cl)Cl)C(C)C | 18.5% (inactive) |
| CCC[CH2][Sn]1([CH2]CCC)[O]C(=O)C=CC(=O)[O]1 | -4.93% (inactive) |
| CCC(C)c1cc([N+](=O)[O-])cc([N+](=O)[O-])c1O (stereo not drawn) | -12.7% (inactive) |
| O=P(Oc1ccccc1)(Oc1ccccc1)Oc1ccccc1 | 6.86% (inactive) |

Target: Glucocorticoid receptor (Homo sapiens) (UniProt P04150)
Test: qHTS assay for small molecule antagonists of glucocorticoid receptor signaling (AID 588533; active = well fitted inhibition curve with a large enough effect in the signal ratio, with a control signal flat, not every such curve was filed as active; the % refers to the signal ratio; also: potency is read from the fitted curve at half-maximal effect)
Settings: HeLa MMTV-bla, GRE beta-lactamase ratio, antagonist mode, 18 h; series mostly up to 76.8 µM
Method in brief: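 Antagonist-mode qHTS: compound titrations added to GRE-bla HeLa cells, then dexamethasone 2 nM final; 18 h, 37 C. CCF4 FRET fluorescence normalized to dexamethasone and DMSO; IC50 from Hill fit.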

| Compound | Potency |
| --- | --- |
| O=C(O)[C@@H]1[C@H](C(=O)O)[C@@]2(Cl)C(Cl)=C(Cl)[C@]1(Cl)C2(Cl)Cl | inactive |
| CCCCCCCCCCCCN(C)C | inactive |
| CCC[CH2][Sn]([Cl])([Cl])[CH2]CCC | 15.8 µM (active) |
| CC(C)N(C(=O)SCC(Cl)=C(Cl)Cl)C(C)C | inactive |
| CCC[CH2][Sn]1([CH2]CCC)[O]C(=O)C=CC(=O)[O]1 | 15.8 µM (active) |
| O=P(Oc1ccccc1)(Oc1ccccc1)Oc1ccccc1 | inactive |

Target: Peroxisome proliferator-activated receptor delta (Homo sapiens) (UniProt Q03181)
Test: qHTS assay for small molecule agonists of peroxisome proliferator-activated receptor delta signaling (AID 588534)
Settings: HEK293T PPARdelta-UAS-bla, beta-lactamase ratio, 18 h; series mostly up to 76.7 µM
Method in brief: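 Agonist-mode beta-lactamase reporter readout (CCF4 dye, 2 h at RT) after 18 h at 37 °C exposure to a titration; Hill-equation fitting gave EC50 and maximal response.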

Peroxisome proliferator-activated receptor delta (Homo sapiens), sequence (Q03181 whole entry, looked up): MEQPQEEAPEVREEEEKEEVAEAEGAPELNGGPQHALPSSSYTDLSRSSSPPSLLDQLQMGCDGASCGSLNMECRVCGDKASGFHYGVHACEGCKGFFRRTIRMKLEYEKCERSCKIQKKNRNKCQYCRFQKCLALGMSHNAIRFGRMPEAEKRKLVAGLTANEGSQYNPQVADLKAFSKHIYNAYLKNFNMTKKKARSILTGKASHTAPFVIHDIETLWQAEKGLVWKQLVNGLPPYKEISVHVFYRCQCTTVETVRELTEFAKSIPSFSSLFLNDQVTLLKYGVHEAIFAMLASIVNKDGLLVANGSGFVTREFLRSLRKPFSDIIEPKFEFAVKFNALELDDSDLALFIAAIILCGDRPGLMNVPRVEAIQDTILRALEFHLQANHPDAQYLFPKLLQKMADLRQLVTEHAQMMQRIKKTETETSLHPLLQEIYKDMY

| Compound | outcome |
| --- | --- |
| CC(Cl)(Cl)C(=O)OCCOc1cc(Cl)c(Cl)cc1Cl | inactive |
| O=C(O)[C@@H]1[C@H](C(=O)O)[C@@]2(Cl)C(Cl)=C(Cl)[C@]1(Cl)C2(Cl)Cl | inactive |
| CCCCCCCCCCCCN(C)C | inactive |
| CCOP(=S)(OCC)SCn1nnc2ccccc2c1=O | inactive |
| CSC1=N[C@@](C)(c2ccccc2)C(=O)N1Nc1ccccc1 | inactive |
| CC(C)N(C(=O)SCC(Cl)=C(Cl)Cl)C(C)C | inactive |
| O=C(O)c1ccc([N+](=O)[O-])cc1 | inactive |
| OCl | inactive |

Test system: not listed separately
Test: qHTS assay for small molecule antagonists of peroxisome proliferator-activated receptor delta signaling (AID 588535; active = well fitted inhibition curve with a large enough effect in the signal ratio, with a control signal flat, not every such curve was filed as active; the % refers to the signal ratio; also: potency is read from the fitted curve at half-maximal effect;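 as to max response: cells co-treated with a PPAR-delta agonist as stimulator during compound exposure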)
Settings: HEK293T PPARd-UAS-bla, beta-lactamase FRET ratio, 18 h; 460 nm channel
Method in brief: (§1)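 Fluorescence from CCF4-loaded GeneBLAzer PPAR-delta-UAS-bla HEK293T cells (2 hrs RT loading) quantified reporter inhibition after an 18 hr, 37 C compound exposure across a titration.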

| Compound | max response [%] |
| --- | --- |
| O=C(O)[C@@H]1[C@H](C(=O)O)[C@@]2(Cl)C(Cl)=C(Cl)[C@]1(Cl)C2(Cl)Cl | 2.51 |
| CCCCCCCCCCCCN(C)C | -18.8 |
| CCOP(=S)(OCC)SCn1nnc2ccccc2c1=O | 7.16 |
| CCC[CH2][Sn]([Cl])([Cl])[CH2]CCC | -91.3 |
| CCC[CH2][Sn]1([CH2]CCC)[O]C(=O)C=CC(=O)[O]1 | -94 |
| CCC(C)c1cc([N+](=O)[O-])cc([N+](=O)[O-])c1O (stereo not drawn) | 0.93 |
| O=P(Oc1ccccc1)(Oc1ccccc1)Oc1ccccc1 | 29 |

Target: Peroxisome proliferator-activated receptor delta (Homo sapiens) (UniProt Q03181)
Test: as above
Settings: HEK293T PPARd-UAS-bla, beta-lactamase FRET ratio, 18 h; series mostly up to 76.7 µM
Method in brief: as §1

| Compound | Potency |
| --- | --- |
| O=C(O)[C@@H]1[C@H](C(=O)O)[C@@]2(Cl)C(Cl)=C(Cl)[C@]1(Cl)C2(Cl)Cl | inactive |
| CCCCCCCCCCCCN(C)C | inactive |
| CCOP(=S)(OCC)SCn1nnc2ccccc2c1=O | inactive |
| CCC[CH2][Sn]([Cl])([Cl])[CH2]CCC | 3.98 µM (active) |
| CCC[CH2][Sn]1([CH2]CCC)[O]C(=O)C=CC(=O)[O]1 | 5.01 µM (active) |
| CCC(C)c1cc([N+](=O)[O-])cc([N+](=O)[O-])c1O (stereo not drawn) | inactive |
| O=P(Oc1ccccc1)(Oc1ccccc1)Oc1ccccc1 | inactive |

Target: Peroxisome proliferator-activated receptor gamma (Homo sapiens) (UniProt P37231)
Test: qHTS assay for small molecule agonists of peroxisome proliferator-activated receptor gamma signaling (AID 588536; active = well fitted curve in the direction sought with a large enough effect in the signal ratio, with a control signal flat, not every such curve was filed as active; the % refers to the signal ratio)
Settings: HEK293 PPARg-UAS-bla, beta-lactamase ratio, 16 h; series mostly up to 76.7 µM
Method in brief: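 Using GeneBLAzer HEK293 cells, response was quantified by CCF4 fluorescence and normalized between basal DMSO (0%) and rosiglitazone 2 uM (100%); curves yielded half-maximal stimulation concentration and efficacy.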

Peroxisome proliferator-activated receptor gamma (Homo sapiens), sequence (P37231 whole entry, looked up): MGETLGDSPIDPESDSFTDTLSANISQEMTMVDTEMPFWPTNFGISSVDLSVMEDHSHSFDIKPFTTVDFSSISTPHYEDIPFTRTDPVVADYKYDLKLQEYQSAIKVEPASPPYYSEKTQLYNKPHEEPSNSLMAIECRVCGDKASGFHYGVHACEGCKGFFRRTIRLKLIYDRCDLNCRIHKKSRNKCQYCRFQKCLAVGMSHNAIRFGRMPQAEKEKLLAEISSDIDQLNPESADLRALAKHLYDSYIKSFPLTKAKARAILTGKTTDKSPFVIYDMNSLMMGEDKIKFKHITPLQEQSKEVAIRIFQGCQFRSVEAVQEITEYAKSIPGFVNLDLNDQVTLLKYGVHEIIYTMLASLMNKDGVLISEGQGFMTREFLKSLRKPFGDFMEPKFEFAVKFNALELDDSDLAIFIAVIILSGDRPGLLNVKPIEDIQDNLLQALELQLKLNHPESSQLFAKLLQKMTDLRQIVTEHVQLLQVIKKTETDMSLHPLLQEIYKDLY

| Compound | Potency |
| --- | --- |
| CCCCCCCCCCCCN(C)C | inactive |
| CCOP(=S)(OCC)SCn1nnc2ccccc2c1=O | inactive |
| CCC(C)c1cc([N+](=O)[O-])cc([N+](=O)[O-])c1O (stereo not drawn) | inactive |
| O=P(Oc1ccccc1)(Oc1ccccc1)Oc1ccccc1 | inactive |

Target: Vitamin D3 receptor (Homo sapiens) (UniProt P11473)
Test: qHTS assay for small molecule antagonists of vitamin D receptor signaling (AID 588541);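 also: receptor activated by calcitriol during compound treatment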
Settings: HEK293T VDR-UAS-bla, beta-lactamase ratio, antagonist mode; series mostly up to 76.7 µM
Method in brief: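 VDR-UAS-bla HEK293T cells in 2% charcoal-stripped FBS were stimulated with 1-alpha,25-dihydroxyvitamin D3 (3 nM final) plus compound for 16 h at 37 C. The beta-lactamase CCF4 readout was normalized to 50 nM agonist and DMSO, and Hill fits gave IC50.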

Vitamin D3 receptor (Homo sapiens), sequence (P11473 whole entry, looked up): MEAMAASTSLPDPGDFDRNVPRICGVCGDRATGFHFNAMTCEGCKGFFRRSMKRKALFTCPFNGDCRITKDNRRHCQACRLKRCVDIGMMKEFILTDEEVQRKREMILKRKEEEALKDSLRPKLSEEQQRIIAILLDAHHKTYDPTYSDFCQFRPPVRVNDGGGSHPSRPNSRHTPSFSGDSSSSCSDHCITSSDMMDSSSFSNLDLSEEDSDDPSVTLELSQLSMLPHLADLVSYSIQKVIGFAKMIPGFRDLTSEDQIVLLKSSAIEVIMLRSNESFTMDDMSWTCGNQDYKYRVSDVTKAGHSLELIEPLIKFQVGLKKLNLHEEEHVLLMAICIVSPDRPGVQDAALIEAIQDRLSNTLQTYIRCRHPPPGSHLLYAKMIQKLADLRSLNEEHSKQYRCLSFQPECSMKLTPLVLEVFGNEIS

| Compound | Potency |
| --- | --- |
| CCCCCCCCCCCCN(C)C | inactive |
| CCOP(=S)(OCC)SCn1nnc2ccccc2c1=O | inactive |
| CC(C)N(C(=O)SCC(Cl)=C(Cl)Cl)C(C)C | inactive |
| CCC(C)c1cc([N+](=O)[O-])cc([N+](=O)[O-])c1O (stereo not drawn) | inactive |
| O=P(Oc1ccccc1)(Oc1ccccc1)Oc1ccccc1 | inactive |

Target: Vitamin D3 receptor (Homo sapiens) (UniProt P11473)
Test: qHTS assay for small molecule agonists of vitamin D receptor signaling (AID 588543)
Settings: HEK293T VDR-UAS-bla, beta-lactamase ratio, 16 h; series mostly up to 76.8 µM
Method in brief: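 GeneBLAzer VDR-UAS-bla HEK293T cells in 2% charcoal-stripped FBS medium were dosed with compound titrations for 16 h at 37 °C; CCF4 β-lactamase readout (405 nm ex, 460/530 nm em). EC50 and efficacy from Hill fits, normalized to 50 nM calcitriol (100%) and DMSO (0%).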

| Compound | outcome |
| --- | --- |
| COC(=O)N(OC)c1ccccc1COc1ccn(-c2ccc(Cl)cc2)n1 | inactive |
| CCCCCCCCCCCCN(C)C | inactive |
| CCOP(=S)(OCC)SCn1nnc2ccccc2c1=O | inactive |
| CSC1=N[C@@](C)(c2ccccc2)C(=O)N1Nc1ccccc1 | inactive |
| CC(c1ccc(O)cc1)(c1ccc(O)cc1)c1ccc(O)cc1 | inactive |
| CC(C)N(C(=O)SCC(Cl)=C(Cl)Cl)C(C)C | inactive |
| O=P(Oc1ccccc1)(Oc1ccccc1)Oc1ccccc1 | inactive |
